Assay outcomes as filed in PubChem BioAssay.
M1 ag parental = counter-screen for M1 agonists: effect in parental CHO-K1 cells; Fluo-8 calcium fluorescence; scaled to maximal ATP response, vehicle zero; activation, % at 3 µM; 0.48% of 360,000 active; AID 602248, 2012; in the data active = activation above about 15%;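 also: untransfected CHO-K1 host cells lacking M1 receptor as counterscreen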
CHO-K1 Ca antag = M1 antagonist counterscreen hit in parental CHO-K1 cells; inhibition, % at 3 µM; 0.6% of 360,000 active; ATP-induced calcium, Fluo-8 fluorescence;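 active = inhibition above a per-plate cutoff, the plate's mean sample inhibition plus 3 SD, cut at about 24% in these data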
M1 PAM parental = nonselective calcium activators in parental CHO-K1 cells, primary screen, counter-screen for M1 PAM project, cell-based, Fluo-8 calcium fluorescence, full deck, 1536-well; activation, % at 3 µM; 0.02% of 360,000 active; AID 602247, 2012; ATP EC20; 0% at ATP EC20, 100% at ATP max;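 active = activation above the run cutoff, the mean activation of all test compounds plus 3 SD, cut at about 40% in these data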;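 also: peak over basal fluorescence ratio in a 140 s read after ATP addition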
CHRM1 agonist = human M1 muscarinic receptor agonists, primary screen, Fluo-8 calcium fluorescence, CHO-K1 cells, HTS. Muscarinic acetylcholine receptor M1 (Homo sapiens), P11229. CHO-K1 hM1, agonist mode; 0% DMSO, 100% acetylcholine EC100. activation, % at 3 µM. 0.33% of 360,000 active. AID 588814, 2011;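 active = activation above the run's mean compound activation plus 3 SD, cut at about 16% in these data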;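 also: peak over basal fluorescence ratio within a 140 s kinetic read after compound addition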
Target sequence (P11229 whole entry, looked up): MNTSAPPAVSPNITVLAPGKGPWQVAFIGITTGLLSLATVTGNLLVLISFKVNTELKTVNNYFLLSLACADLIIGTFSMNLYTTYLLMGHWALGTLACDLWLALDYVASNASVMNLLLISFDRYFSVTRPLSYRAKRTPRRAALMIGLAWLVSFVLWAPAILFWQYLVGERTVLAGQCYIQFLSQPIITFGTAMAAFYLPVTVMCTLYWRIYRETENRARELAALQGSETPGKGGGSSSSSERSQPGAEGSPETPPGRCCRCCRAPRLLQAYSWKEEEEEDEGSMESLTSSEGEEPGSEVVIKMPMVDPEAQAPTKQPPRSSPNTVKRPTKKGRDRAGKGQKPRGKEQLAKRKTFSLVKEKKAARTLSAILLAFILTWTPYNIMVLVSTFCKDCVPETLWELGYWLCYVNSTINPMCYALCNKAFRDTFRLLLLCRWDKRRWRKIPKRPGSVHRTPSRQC
CHRM1 antagonist = human M1 muscarinic receptor antagonists, primary screen, CHO-K1 cells, Fluo-8 calcium fluorescence, 1536-well | 1.3% of 360,000 active | inhibition, % at 3 µM | CHO-K1 hM1, ACh EC80 antagonist;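 active = percent inhibition above its own plate's cutoff, namely the mean of that plate's compound wells plus 3 SD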;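 also: peak over basal fluorescence ratio during 140 s after agonist addition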
CHRM1 PAM = human M1 muscarinic receptor positive allosteric modulators, primary screen, CHO-K1 cells, Fluo-8 calcium fluorescence, 1536-well; Muscarinic acetylcholine receptor M1 (Homo sapiens), P11229; CHO-K1 hM1, ACh EC20; 0% = ACh EC20, 100% = maximal ACh; activation, % at 3 µM; 0.088% of 360,000 active; in the data active = activation above about 19%, passing the limit was not always enough
Large screens that a line does not name were inactive; ! = not active in a repeat. Only some compounds are listed: those with a hit (about 2.3% of all), similar ones and a draw of the others.

CCOc1ccc(CCNC(=O)COC(=O)c2nc(Cl)ccc2Cl)cc1OCC	none
CCCCCCCCCCn1ccc(=N)cc1	CHRM1 antagonist 63
N#Cc1ccccc1OCC(=O)Nc1ccccc1C(=O)NC1CC1	none
CCN(CC)CC#CC(O)(c1ccccc1)c1ccccc1	CHRM1 antagonist 99
N#Cc1ccccc1S(=O)(=O)N1CCN(C(=O)C2CC(=O)N(c3ccc4c(c3)OCCO4)C2)CC1 (stereo not given)	none
CCOC(=O)n1c(=O)oc2ccc(Cl)cc21	CHO-K1 Ca antag 29
COc1ccc(OC)c(CCNC(=O)CN2C(=O)CCSc3ccccc32)c1	none
CCN(CC)C(=O)[C@H]1C[C@H](CC(=O)NCCCOC)C(=O)N2CCc3c([nH]c4cc(CCC(=O)N(C)C)ccc34)[C@]12C	none
Cc1ccc(CNC(=O)Cn2ccc3cc(S(=O)(=O)N4CCCC4)ccc32)o1	none
COc1cccc(-c2nc3ccccc3s2)c1O	M1 ag parental 15.3
COc1ccccc1[C@]1(C)ON(c2ccccc2C(F)(F)F)C1=O	none
CCCN(CC(=O)Nc1ccccc1OC)C(=O)CC1CCCC1	none
COc1ccc2nc(C)cc(SCC(NC(C)=O)C(=O)OC(C)C)c2c1 (stereo not given)	CHO-K1 Ca antag 25.6
COc1ccc(Cc2noc(CN3CCN(c4ccc(Cl)cn4)CC3)n2)cc1OC	M1 ag parental 22
CCSc1nnc(NC(=O)c2ccc(Br)s2)s1	none
Cc1ccc(S(=O)(=O)N2CCN(c3nccnc3C#N)CC2)cc1	none
COC(=O)c1cc2ccsc2n1Cc1nc(-c2ccc(OC)cc2)oc1C	CHRM1 antagonist 45
CN1CCN(C(=O)Nc2cccc(-c3ccccc3)c2)CC1	CHRM1 antagonist 31
O=C(COC(=O)/C=C/c1cccc(F)c1)Nc1ncccn1	CHRM1 PAM 24
CN(C(=O)CCCN1CCCC1=O)C1CCCN(Cc2ccccc2F)C1 (stereo not given)	CHRM1 antagonist 81
COc1cc(-c2cc3nc(NCc4ccco4)ccn3n2)cc(OC)c1OC	CHO-K1 Ca antag 32
Cn1c(N)c(C(=O)CSc2nc(C3CC3)n(-c3ccccc3)n2)c(=O)n(C)c1=O	CHRM1 agonist 22.3
O=C(CCn1c(SCC(=O)NCc2ccco2)nc2ccccc2c1=O)NCCc1ccccc1	none
CC(Oc1ccccc1C(N)=O)C(=O)Nc1ccc(S(=O)(=O)N2CCCC2)cc1 (stereo not given)	CHRM1 antagonist 59
Cc1cc(NC(=O)c2ccco2)c(=O)n(Cc2cccc(C(F)(F)F)c2)c1	none
O=C(N/N=C/c1cccc(OC(=O)c2cccc(Br)c2)c1)c1ccncc1	none
COc1ccc(N(C(=O)/C=C/c2ccccc2)C2=CC3CCC(C2)N3C)cc1 (stereo not given)	none
COC(=O)c1cc(S(=O)(=O)C(C)C)c(S(C)=O)s1 (stereo not given)	none
O=C1CCCN1CC(O)CS(=O)(=O)Cc1ccc(Cl)c(Cl)c1 (stereo not given)	none
CCN1CCN(c2ccc(S(=O)(=O)N3CCCC3)cn2)CC1	CHRM1 antagonist 36
CN(C(=O)COC(=O)CNC(=O)c1ccc(C(C)(C)C)cc1)c1c(N)n(Cc2ccccc2)c(=O)[nH]c1=O	none
O=S(=O)(NNc1ncc(C(F)(F)F)cc1Cl)c1ccccc1	none
COC(=O)c1cccc(NC(=O)Nc2ccc(Cl)cc2)c1	CHRM1 antagonist 38
c1cc2c(cc1C1CCCN1)OCCCO2 (stereo not given)	CHRM1 antagonist 28
Cc1ccc(SCC(=O)OCc2csc(CC(=O)Nc3ccccc3C)n2)cc1C	none
COc1ccc(NC(=O)c2ccc(Cl)c(S(=O)(=O)N3CCc4ccccc4C3)c2)cn1	CHRM1 antagonist 18
CC(C)c1ccc(S(=O)(=O)N2CCN(C(=O)c3cc([N+](=O)[O-])ccc3N3CCOCC3)CC2)cc1	none
COc1cc2[nH]c3c(N4CCN(c5ccc(Cl)cc5)CC4)ncnc3c2cc1OC	none
Cn1c(=O)oc2cc(S(=O)(=O)NCCC(=O)N3CCN(c4ccccc4F)CC3)ccc21	none
CC1CC(C)CN(CCCNC(=O)C2CCCN(c3ncnc4c3nc3n4CCCCC3)C2)C1 (stereo not given)	CHRM1 antagonist 29
CCOC(=O)C1CCN(CC(=O)c2ccc(O)c(C)c2O)CC1	none
CC1CCCN(CCOCCOc2ccc(Cl)cc2Br)C1 (stereo not given)	CHRM1 antagonist 66
COC1=CC(=NCl)C=CC1=NCl	none
O=[N+]([O-])C(/C=C(\Cl)[N+](=O)[O-])=C1N(Cc2ccc(Cl)nc2)CCN1Cc1ccc(Cl)nc1	none
CCOC(=O)C1CCCN(CCC(=O)Nc2ccc3c(c2)CCC3)C1 (stereo not given)	CHRM1 agonist 23
CC(Oc1ccccc1F)C(=O)Nc1ccc2ccccc2c1 (stereo not given)	none
COc1ccc2oc(=O)c(C(=O)NCc3ccc(F)cc3)cc2c1	M1 ag parental 16
CCn1c2ccc(C)cc2c2nnc(SCCN3CCCCC3)nc21	CHRM1 antagonist 37
Cc1ccccc1COC(=O)CCCC1=NS(=O)(=O)c2ccccc2N1	CHRM1 agonist 23
COc1cc(CNCCNC(=O)c2nonc2N)ccc1OCc1ccc(Cl)cc1	M1 ag parental 17.0
COc1ccc(SCCN2CC[C@@H](C)CCC2=O)cc1	CHO-K1 Ca antag 24
O=C1c2cccc3cccc(c23)C(=O)N1CCCc1n[nH]c(=S)n1-c1ccccc1	CHRM1 antagonist 31.1
COC(=O)c1cccc(NC(=O)NC(=O)c2ccc(Cl)cc2)c1	none
CCc1ccc(N=C2NC(=O)/C(=C/c3cc(OC)c(O)c(OC)c3)S2)cc1	none
C=CCn1c(SCC(=O)NCc2ccco2)nc2ccccc2c1=O	CHRM1 antagonist 100
N#CC1(NC(=O)COc2ccccc2[N+](=O)[O-])CCCCC1	CHRM1 antagonist 37
O=C(Nc1ccc2ccccc2c1)N1CCCN(CCOc2ccccc2)CC1	none
